Records with an inconclusive call do not appear. The source made the active and inactive calls. Unless noted, calls come from the whole dose curve; as a rule, active = well fitted curve in the direction sought with a large enough effect in the repeat runs; inconclusive = weak or mixed curves; inactive = no such curve, though single readings can be large; an effect the other way counts as inactive or inconclusive.
Experiments:
[1] = A CellTox Green Cytotoxicity Assay to monitor cytotoxicity in HepG2 cells - 0 hour (AID 1224882); note: nearly all actives have a fitted effect of over 35% in size
Outline: (§1)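 Real-time, homogeneous cytotoxicity readout: dead-cell DNA staining by CellTox Green in HepG2 monolayers, fluorescence measured at timed intervals up to 40 h of continuous compound exposure.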

[2] = A CellTox Green Cytotoxicity Assay to monitor cytotoxicity in HepG2 cells - 32 hour (AID 1224883); note: nearly all actives have a fitted effect of over 50% in size
Outline: as §1

[3] = A CellTox Green Cytotoxicity Assay to monitor cytotoxicity in HEK293 cells - 8 hour (AID 1224884); note: nearly all actives have a fitted effect of over 35% in size
Outline: (§2)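 Cytotoxicity was tracked continuously in HEK293 cells by a DNA-binding dye excluded from viable cells. Compounds were transferred in DMSO 5 h after seeding; fluorescence was recorded at intervals up to 40 h.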

[4] = qHTS RealTime-Glo MT Cell Viability Assay in HepG2 cells - 16 hour (AID 1224885); note: nearly all actives have a fitted effect of over 50% in size
Outline: (§3)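 Cells + NanoLuc/prosubstrate dispensed (600 cells/well) → 5 h at 37 C/5% CO2 → compounds in DMSO transferred → 40 h incubation at 37 C, luminescence read at 0, 8, 16, 24, 32, 40 h.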

[5] = qHTS RealTime-Glo MT Cell Viability Assay in HEK293 cells - 24 hour (AID 1224886); note: top concentration of the series differs between compounds; nearly all actives have a fitted effect of over 50% in size
Outline: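 Tox21 10K qHTS, HEK293, 600 cells/well, RealTime-Glo reagent co-dispensed with cells; 5 h preincubation, compound by pintool, 37 C, luminescence at 0–40 h.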

[6] = A CellTox Green Cytotoxicity Assay to monitor cytotoxicity in HEK293 cells - 16 hour (AID 1224888); note: nearly all actives have a fitted effect of over 35% in size
Outline: as §2

[7] = qHTS RealTime-Glo MT Cell Viability Assay in HepG2 cells - 0 hour (AID 1224889); note: nearly all actives have a fitted effect of over 50% in size
Outline: as §3

[8] = A CellTox Green Cytotoxicity Assay to monitor cytotoxicity in HepG2 cells - 8 hour (AID 1224890); note: nearly all actives have a fitted effect of over 45% in size
Outline: as §1

[9] = qHTS assay to identify small molecule antagonists of the estrogen receptor alpha (ER-alpha) signaling pathway using the BG1 cell line in the presence of 0.1 nM 17-beta-estradiol - cell viability counter screen (AID 1259241); note: nearly all actives have a fitted effect of over 40% in size
Outline: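 Live-cell protease activity (CellTiter-Fluor fluorescence, 30 min) was read in the same wells after VM7Luc4E2 cells had been exposed to compounds with 0.1 nM 17beta-estradiol for 22 hr at 37C.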

[10] = qHTS assay to identify small molecule antagonists of the androgen receptor (AR) signaling pathway using the MDA cell line in the presence of 0.5 nM R1881 - cell viability counter screen (AID 1259242); note: nearly all actives have a fitted effect of over 45% in size
Outline: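 Cytotoxicity toward MDA-kb2 cells is measured by CellTiter-Fluor live-cell protease fluorescence after 16 hr compound exposure at 37C in the presence of 0.5 nM R1881 stimulator.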

[11] = target: Estrogen receptor (Homo sapiens) (UniProt P03372); assay: qHTS assay to identify small molecule antagonists of the estrogen receptor alpha (ER-alpha) signaling pathway using the BG1 cell line in the presence of 0.1 nM 17-beta-estradiol (AID 1259244); note: nearly all actives have a fitted effect of over 50% in size
Chain of Estrogen receptor (Homo sapiens) (P03372 whole entry, looked up): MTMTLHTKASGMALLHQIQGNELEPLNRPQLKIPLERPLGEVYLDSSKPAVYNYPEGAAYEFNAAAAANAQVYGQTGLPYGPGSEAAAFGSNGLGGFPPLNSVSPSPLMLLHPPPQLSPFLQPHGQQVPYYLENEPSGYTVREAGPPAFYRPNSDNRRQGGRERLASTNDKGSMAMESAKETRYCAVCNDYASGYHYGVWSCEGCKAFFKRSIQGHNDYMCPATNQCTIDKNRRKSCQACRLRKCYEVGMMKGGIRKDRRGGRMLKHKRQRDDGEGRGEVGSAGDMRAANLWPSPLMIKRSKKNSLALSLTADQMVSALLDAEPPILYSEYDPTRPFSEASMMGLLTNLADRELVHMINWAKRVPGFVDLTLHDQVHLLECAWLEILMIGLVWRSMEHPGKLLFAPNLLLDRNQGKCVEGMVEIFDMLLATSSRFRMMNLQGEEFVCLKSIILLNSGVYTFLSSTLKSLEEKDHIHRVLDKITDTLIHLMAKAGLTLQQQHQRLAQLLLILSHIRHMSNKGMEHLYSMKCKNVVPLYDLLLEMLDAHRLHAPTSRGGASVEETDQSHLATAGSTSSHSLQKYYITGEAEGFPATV
Outline: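 After 5 days in hormone-depleted medium (charcoal-stripped serum, no phenol red), VM7Luc4E2 cells were seeded, incubated 24 h, then co-treated with compound and 0.1 nM (final) estradiol for 22 h before luminescence detection.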

[12] = qHTS assay to identify small molecule phospholipidosis (PLD) inducers (AID 1259344; active = well fitted curve in the direction sought with a large enough effect; an effect the other way counts as inactive or inconclusive)
Outline: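 Phospholipidosis is scored by imaging LipidTOX-stained pits in HepG2 cells exposed to compound for 24 h at 37 C; pit counts and integrated intensities per well and per cell serve as outputs.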

[13] = qHTS assay to identify small molecule HDAC inhibitors (AID 1259364); note: nearly all actives have a fitted effect of over 45% in size; note: potency is the fitted concentration of half-maximal effect
Outline: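 Homogeneous cell-based luminescent assay of endogenous class I/II HDAC activity; HCT-116 cells, 2 h compound exposure, 30 min HDAC-Glo development at RT.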

[14] = qHTS assay to identify small molecule HDAC inhibitors - cell viability counter screen (AID 1259365)
Outline: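 HCT-116 (wild type), 1,500 cells/well, overnight 37C/5% CO2; compound in DMSO 2hr; CellTiter-Glo 30min RT; luminescence read.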

[15] = qHTS assay to identify small molecule agonists of the sonic hedgehog signaling (Shh) pathway - cell viability counter screen (AID 1259366); note: nearly all actives have a fitted effect of over 50% in size
Outline: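 CellTiter-Fluor fluorescence read-out, 1 hr at 37C, added after 23hr compound exposure. Cells: 3T3 Gli1-Luc, an NIH/3T3 clone with stably integrated Gli1-Luc reporter, plated 4hr before compound.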

[16] = qHTS assay to identify small molecule antagonists of the sonic hedgehog signaling (Shh) pathway - cell viability counter screen (AID 1259367); note: nearly all actives have a fitted effect of over 55% in size
Outline: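 Cells: 3T3 Gli1-Luc, 2,000/well, 4 hr pre-incubation. Compounds in DMSO, then conditioned medium. Incubation 24 hr, 37C, 5% CO2. CellTiter-Fluor at 23 hr, 1 hr, fluorescence.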

[17] = qHTS assay to identify small molecule agonists of the sonic hedgehog signaling (Shh) pathway (AID 1259368; calls by dose curve;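 note: NIH/3T3-derived 3T3Gli1-Luc cells carrying a stable Gli1-driven firefly luciferase reporter; series mostly up to about 92 µM; nearly all actives have a fitted effect of over 15% in size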)
Outline: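 Steps: seed 3T3 Gli1-Luc cells, incubate 4 hr at 37 C, pin-transfer compounds in DMSO alongside a positive control, incubate 24 hr, add luciferase detection reagent, wait 30 min at room temperature, read luminescence.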

[18] = qHTS RealTime-Glo MT Cell Viability Assay in HEK293 cells - 8 hour (AID 1224887); note: nearly all actives have a fitted effect of over 50% in size; note: potency is the fitted concentration of half-maximal effect
Outline: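 Nonlytic bioluminescent viability monitoring. HEK293 at 600 cells/well with reagent; 5 h settle; compound transfer by pintool; plates held at 37 C and read at set time points.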

[19] = target: Androgen receptor (Homo sapiens) (UniProt P10275); assay: qHTS assay to identify small molecule antagonists of the androgen receptor (AR) signaling pathway using the MDA cell line in the presence of 0.5 nM R1881 (AID 1259243); note: nearly all actives have a fitted effect of over 50% in size
Chain of Androgen receptor (Homo sapiens) (P10275 whole entry, looked up): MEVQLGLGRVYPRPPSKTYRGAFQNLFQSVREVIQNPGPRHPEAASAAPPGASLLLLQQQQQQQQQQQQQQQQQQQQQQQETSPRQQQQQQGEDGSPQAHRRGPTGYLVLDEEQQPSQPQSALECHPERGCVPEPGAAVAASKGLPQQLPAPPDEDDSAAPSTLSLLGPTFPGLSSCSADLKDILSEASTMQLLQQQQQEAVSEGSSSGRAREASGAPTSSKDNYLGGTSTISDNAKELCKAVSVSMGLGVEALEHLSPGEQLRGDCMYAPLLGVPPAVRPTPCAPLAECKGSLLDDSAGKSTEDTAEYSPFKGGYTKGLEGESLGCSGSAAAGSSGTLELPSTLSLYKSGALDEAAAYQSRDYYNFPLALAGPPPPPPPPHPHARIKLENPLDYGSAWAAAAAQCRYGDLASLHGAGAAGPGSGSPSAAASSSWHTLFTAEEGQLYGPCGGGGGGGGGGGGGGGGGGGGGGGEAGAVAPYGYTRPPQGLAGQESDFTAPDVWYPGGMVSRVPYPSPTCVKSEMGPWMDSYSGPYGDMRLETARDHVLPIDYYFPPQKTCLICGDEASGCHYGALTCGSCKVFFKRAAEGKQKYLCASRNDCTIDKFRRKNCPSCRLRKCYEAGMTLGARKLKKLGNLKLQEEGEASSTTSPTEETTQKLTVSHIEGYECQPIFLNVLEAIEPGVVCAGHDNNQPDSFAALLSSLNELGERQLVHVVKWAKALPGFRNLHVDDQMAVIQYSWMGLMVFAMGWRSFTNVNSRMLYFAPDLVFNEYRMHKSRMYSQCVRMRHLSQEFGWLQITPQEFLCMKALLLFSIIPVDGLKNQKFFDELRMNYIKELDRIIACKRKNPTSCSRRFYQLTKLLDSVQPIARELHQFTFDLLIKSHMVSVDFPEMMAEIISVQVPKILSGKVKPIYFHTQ
Outline: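 Steps: seed MDA-kb2 cells, incubate 5 hr at 37C; pin-transfer compounds in DMSO; add R1881 to 0.5 nM final; incubate 16 hr; add ONE-Glo, wait 30 min at room temperature; read luminescence.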
% is set by controls: 0 for no effect and ±100 for the full control effect.

O=C(CO)[C@@H](O)[C@H](O)[C@H](O)CO
inactive: Potency [1] | Potency [2] | outcome [3] | outcome [4] | Potency [5] | outcome [6] | Potency [7] | outcome [8] | outcome [9] | outcome [10] | outcome [11] | outcome [12] | Potency [13] | outcome [14] | Potency [15] | Potency [16] | outcome [17]

CC(C)[C@H]1CC[C@@H](C)CC1=O
inactive: Potency [1] | Potency [2] | outcome [3] | outcome [4] | Potency [5] | Potency [18] | outcome [6] | Potency [7] | outcome [8] | outcome [9] | outcome [10] | Potency [13] | outcome [14] | Potency [15] | Potency [16] | outcome [17]

CCC1C(=O)OCC1Cc1cncn1C (stereo not drawn)
inactive: Potency [2] | outcome [3] | outcome [4] | Potency [5] | Potency [18] | outcome [6] | Potency [7] | outcome [8] | outcome [9] | outcome [10] | outcome [11] | outcome [12] | Potency [13] | outcome [14] | Potency [15] | Potency [16] | outcome [17]

Nc1ccncc1N
inactive: Potency [1] | Potency [2] | outcome [3] | outcome [4] | Potency [5] | Potency [18] | outcome [6] | Potency [7] | outcome [8] | outcome [10] | outcome [12] | Potency [13] | outcome [14] | Potency [15] | Potency [16] | outcome [17]

c1ccc(CCc2ccccc2)cc1
inactive: Potency [1] | outcome [3] | outcome [4] | Potency [5] | outcome [6] | Potency [7] | outcome [9] | outcome [10] | Potency [13] | outcome [14] | Potency [15] | Potency [16] | outcome [17]

Cc1cccc(C)c1NC(=O)CC12CCCN1CCC2
inactive: outcome [3] | outcome [4] | Potency [5] | Potency [18] | outcome [6] | Potency [7] | outcome [8] | outcome [9] | outcome [10] | outcome [11] | outcome [12] | Potency [13] | outcome [14] | Potency [16] | outcome [17]

CCOC(=O)COC(=O)c1ccccc1C(=O)OCC
inactive: Potency [1] | Potency [2] | outcome [3] | outcome [4] | Potency [5] | outcome [6] | Potency [7] | outcome [8] | outcome [9] | outcome [10] | outcome [11] | Potency [13] | outcome [14] | Potency [15] | Potency [16] | outcome [17]

CCNS(=O)(=O)c1ccc(C)cc1
inactive: Potency [1] | Potency [2] | outcome [3] | outcome [4] | Potency [18] | outcome [6] | Potency [7] | outcome [8] | outcome [10] | outcome [11] | Potency [13] | outcome [14] | Potency [16] | outcome [17]

C=CC(=O)OCCCl
inactive: Potency [1] | outcome [3] | outcome [4] | Potency [5] | Potency [18] | outcome [6] | Potency [7] | outcome [8] | outcome [10] | outcome [11] | Potency [13] | outcome [14] | Potency [15] | Potency [16] | outcome [17]

CC[N+](CC)(CC(=O)Nc1c(C)cccc1C)Cc1ccccc1 (tested in a mixture with another compound)
inactive: Potency [1] | Potency [2] | outcome [3] | outcome [4] | Potency [5] | Potency [18] | outcome [6] | Potency [7] | outcome [8] | outcome [10] | Potency [13] | outcome [14] | Potency [16] | outcome [17]

O=C(c1ccccc1)C1(O)CCCCC1
inactive: Potency [1] | Potency [2] | outcome [4] | Potency [5] | Potency [18] | outcome [6] | Potency [7] | outcome [8] | outcome [9] | outcome [10] | Potency [13] | outcome [14] | Potency [15] | Potency [16] | outcome [17]

CCC(C(=O)NC(=O)NC(C)=O)c1ccccc1 (stereo not drawn)
inactive: Potency [2] | outcome [3] | outcome [4] | Potency [5] | Potency [18] | outcome [6] | Potency [7] | outcome [8] | outcome [9] | outcome [10] | outcome [11] | PLD induction [12] -2.71% [at 7.66 µM] | Potency [13] | outcome [14] | Potency [15] | Potency [16] | outcome [17]

O=C1c2ccccc2C(=O)c2cc(O)ccc21
inactive: Potency [1] | Potency [2] | outcome [3] | outcome [4] | outcome [6] | Potency [7] | outcome [8] | outcome [10] | outcome [14] | Potency [15] | Potency [16]
active: Potency [18] 55 µM | Potency [13] 7.7 µM

CC1(C)OC[C@@H](COC(=O)CCc2ccc(OC[C@@H](O)CNCCNC(=O)N3CCOCC3)cc2)O1
inactive: Potency [1] | outcome [3] | outcome [4] | Potency [5] | Potency [18] | outcome [6] | Potency [7] | outcome [8] | outcome [9] | outcome [10] | Potency [19] | outcome [11] | outcome [12] | Potency [13] | outcome [14] | Potency [16] | outcome [17]

CCCCOCCOC(=O)CCCCCCCCC(=O)OCCOCCCC
inactive: Potency [1] | Potency [2] | outcome [3] | outcome [4] | Potency [18] | outcome [6] | Potency [7] | outcome [8] | outcome [9] | outcome [10] | Potency [13] | outcome [14] | Potency [15]
